# Screens as filed in PubChem.
# The list is not random: actives were taken first. Their share in the collection is about 2.1%.
# TDP-43 yeast inh: TDP-43 toxicity inhibition in yeast; TDP-43 expressing yeast growth rescue, BacTiter-Glo, 24 h; AID 652104; Potency, µM (top dose mostly 46.1 µM), for inactives: at the highest dose growth rescue (activation), actives largely listed as activators; hit rate 1.8% among 410,000; further: % of control where 0% means no effect; nearly all actives have a fitted effect of over 50% in size
#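 Yeast cells expressing TDP-43 under galactose induction are exposed to compounds for 24 hr at 30 deg C. BacTiter-Glo luminescence measures growth, so protective compounds score as activators.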
# FUS yeast rescue: suppressors of FUS proteinopathy in yeast; S. cerevisiae FUS-expressing, growth rescue, OD600, 24 h; Potency, µM (highest dose often 76.6 µM), hits mostly activators; hit rate 0.24% among 390,000; AID 1347120;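 further: plate controls were DMSO vehicle for no effect and reference control for full effect; nearly all actives have a fitted effect of over 55% in size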
#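 Restored growth of FUS-toxic S. cerevisiae, read as 600 nm absorbance after 24 h at 30C in galactose medium (starting OD 0.005). Controls CP55940 and DMSO.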
# Abeta rescue: restores growth of yeast expressing A-beta42 peptide; yeast expressing A-beta42, growth rescue, OD600, 48 h; response scale: 0% DMSO, 100% iron-clioquinol control; Potency, µM (titrated, usually from 46.1 µM), usual class: activators; hit rate 0.063% among 410,000; further: nearly all actives have a fitted effect of over 55% in size
#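 Yeast growth medium received pinned compounds, then yeast cells expressing toxic A-beta were added; plates incubated at 30 C for 48 hr. Growth read as absorbance at 600 nm, normalized to DMSO and equimolar FeCl3 plus clioquinol controls.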
# aSyn rescue: alpha-synuclein toxicity inhibition in yeast. Potency, µM (series often up to 46.1 µM), inactives show at the highest dose growth rescue (activation), usual class: activators. Yeast expressing alpha-synuclein, growth rescue, BacTiter-Glo, 24 h. hit rate 0.14% among 370,000; further: % of control where 0% means no effect; nearly all actives have a fitted effect of over 65% in size
#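 Screening used galactose-induced yeast with toxic alpha-synuclein levels, exposed to compound for 24 hr at 30 deg C. Cell growth, read with BacTiter-Glo luminescence, gave the measured signal.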
# * = called active by the depositor; i = inactive; ? = inconclusive; . = not tested or not shown; [ ] = remark or other dose. The call rests on the fitted dose curve; in most records, active means well fitted curve in the direction sought with a large enough effect; inconclusive means small, poorly fitted or top-dose-only effect, or another doubt; inactive means no such curve, though single readings can be large; an effect the other way counts as inactive or inconclusive. Potency means the concentration at half of the fitted maximal effect.
SMILES,TDP-43 yeast inh,FUS yeast rescue,Abeta rescue,aSyn rescue
CCS(=O)(=O)NCCc1csc(-c2cccnc2)n1,?,i,i,0%
O=C(c1cc(-c2ccccc2Cl)on1)N1CCN(C(=O)c2ccco2)CC1,?,i,i,-7%
CCCCN1C(=O)c2[nH]nc(-c3ccccc3O)c2C1c1ccc(C(C)(C)C)cc1 (stereo not drawn),17%,i,i,.
COc1cc(C(Nc2ccc3c(c2)OCO3)C(=O)NC2CCCCC2)cc(OC)c1OC (stereo not drawn),-3%,18µM*,i,0%
C=CCn1c(SCc2ccc(C#N)cc2)nnc1-c1cccc(Cl)c1,14µM*,i,i,6%
CCN1c2ccccc2-c2nc(SCC(=O)NCc3ccc(C)cc3)ncc2S1(=O)=O,0%,i,i,.
CN(C)c1ccc(C=Nc2cncc3ccccc23)cc1,.,.,.,-6%
N/C(=N\OC(=O)c1cccc2ccccc12)c1ccccn1,-42%,i,i,-46%
O=C(Nc1ccc2c(c1)OCCO2)C1C(c2ccccc2)=Nc2ccccc2N1C(=O)c1cccnc1 (stereo not drawn),-20%,7.9µM*,i,-2%
CCCCOc1ccc(C(=O)NCC2(c3ccccc3)CCOCC2)cc1,16µM*,?,i,2%
CS(=O)(=O)c1nc([N+](=O)[O-])nn1CCCc1ccccc1,18µM*,i,i,-14%
Cc1cc(C)n(-c2nc(NC(C)(C)C)nc(NC(C)(C)C)n2)n1,5%,i,?,1%
O=C(Nc1ccccc1Oc1ccccc1)NC1CCCCN(Cc2cccc(Cl)c2)C1=O (stereo not drawn),.,i,.,.
O=C(Nc1ccccc1Oc1ccccc1)c1ccccc1F,13µM*,i,i,-8%
Cc1cc(C)cc(Cn2c3ccc(NC(=S)NC4CCCCC4)cc3c(=O)n2C)c1,17%,28µM*,i,-9%
CC(=O)N1CCOc2cc(S(=O)(=O)Nc3cccc(C(F)(F)F)c3)c(Cl)cc21,26%,?,i,.
O=C(NCc1ccccc1)c1cc(C2CCCCN2C(=O)CCc2ccccc2)on1 (stereo not drawn),35µM*,i,i,8%
COc1cccc(C(O)c2nc(-c3cc(F)cc(F)c3)cs2)c1 (stereo not drawn),16µM*,i,?,?
NCC1OC(O[C@H]2[C@H](O)[C@@H](OC3C(O)C(N)CC(N)C3OC3OC(CO)C(O)C(O)C3N)O[C@@H]2CO)C(N)C(O)C1O (stereo partly drawn),.,.,.,-10%
O=C(CC1C(=O)OCCN1Cc1ccccc1)Nc1ccc(F)cc1 (stereo not drawn),13µM*,i,i,.
COc1ccc(NC(=O)c2cc(S(=O)(=O)NCC3COc4ccccc4O3)ccc2F)cc1 (stereo not drawn),35µM*,?,i,6%
COc1ccc(-c2nc(CCl)cs2)cc1,9%,i,i,-3%
Cc1ccc(NC(=O)CN2C(=O)c3ccccc3Sc3ncccc32)c(C)c1,13%,?,i,.
COc1ccc(C=C2CS(=O)(=O)CC(=Cc3ccc(OC)cc3)C2=O)cc1,?,i,i,13µM*
Cc1ccc(C)c(NC(=O)CCC(=O)OC(C(=O)c2ccccc2)c2ccccc2)c1 (stereo not drawn),?,i,i,10%
SMILES,TDP-43 yeast inh,FUS yeast rescue,Abeta rescue,aSyn rescue
c1coc(CNc2ncnc3c2nc2n3CCCC2)c1,.,.,.,-4%
COc1ccc(N(C(=O)c2cc(OC)c(OC)c(OC)c2)S(=O)(=O)c2ccc(C)cc2)cc1,-24%,32µM*,i,.
Cc1cc(C)c(/C=C(\C#N)C(N)=S)c(C)c1,11µM*,i,i,27%
CCn1c2ccccc2c2cc(N)ccc21,0%,i,i,-1%
O=C(COc1ccccc1)Nc1ccccc1C(=O)NCc1ccco1,20µM*,i,i,1%
COCCNC(=S)N1CCC2CC1c1cc(-c3ccc4c(c3)OCO4)ccc12 (stereo not drawn),22µM*,?,?,23%
COc1cc2c(cc1NC(=O)CSc1nnc(-c3cccc(Cl)c3)n1-c1ccccc1)oc1ccccc12,.,i,.,.
Cc1ccc(N2CCN(C(=O)C(=O)c3cccc([N+](=O)[O-])c3)CC2)cc1,16µM*,i,i,-3%
O=C(N/N=C/c1ccc(OCc2ccccc2)cc1)c1cc[n+](Cc2ccccc2)cc1,20µM*,i,i,2%
COc1ccc(OC(C)C(=O)Nc2cccc([N+](=O)[O-])c2)cc1 (stereo not drawn),10µM*,.,i,-8%
O=C(Nc1cccc(-c2nc3cccnc3s2)c1)c1cccc(Br)c1,6.3µM*,i,i,.
O=C(COC(=O)/C=C/c1ccc(C(F)(F)F)cc1)NCc1ccco1,18µM*,i,i,-5%
CC(C)(C)C(=O)CSc1nnc(SCc2cccc3ccccc23)s1,.,i,.,.
COc1cccc(NC(=O)Nc2ccccc2SC)c1,20µM*,i,i,-9%
COc1ccc(N(Cc2nnc3n2CCCCC3)C(=O)Nc2ccc(Cl)cc2)cc1Cl,14%,i,i,1%
COc1ccc(C2SCCN2C(=S)Nc2ccc(Cl)cc2)cc1 (stereo not drawn),1%,.,i,-13%
O=[N+]([O-])c1ccc2[nH]c(O)c(N=NC(=S)Nc3cccnc3)c2c1,10µM*,i,i,-8%
CN1CCc2c(sc3nc(SCC(=O)N4CCCCC4)n(-c4ccccc4)c(=O)c23)C1,-12%,i,i,5.6µM*
COc1ccccc1OCCN1CSC(=S)N(C)C1,20µM*,i,i,-67%
Cn1c(SCc2ccc(F)cc2)nnc1-c1cnccn1,10%,i,i,6%
COc1ccc(Nc2ccccc2NC(=O)c2ccccc2Br)cc1,16µM*,i,i,8%
CCN(C(=O)c1cn(CC)c(=O)c2cc(OC)c(OC)cc12)c1ccccc1F,3%,i,i,.
O=c1[nH]c(=S)[nH]c2c1C(c1ccc(F)cc1)OC(CCC(F)(F)F)C2 (stereo not drawn),2%,i,i,-1%
COc1ccc(-c2cc(C(=O)N3CCN(c4ccccc4)CC3)no2)cc1,11µM*,i,i,6%
O=C(NCCc1ccc(Cl)cc1)c1ccc(CS(=O)Cc2cccc(Cl)c2)o1 (stereo not drawn),19%,i,i,.
SMILES,TDP-43 yeast inh,FUS yeast rescue,Abeta rescue,aSyn rescue
CCOc1cc(/C=N\O)cc(Cl)c1OCC,10µM*,i,i,-3%
CCOC(=O)[C@]12CCCC=C1N(CCC1=CCCCC1)C(=O)[C@H](CC(=O)NCCc1ccccc1OC)C2,20µM*,i,i,6%
Cc1c(C(=O)NCCc2ccc(Cl)cc2)sc2nc3n(c(=O)c12)CCC3,?,i,i,8%
CC(C)N(Cc1ccccc1)C(=O)c1cc2ccc3cccnc3c2[nH]1,22µM*,i,i,.
Cc1ccc(S(=O)(=O)NC2c3cccc4cccc(c34)C2Sc2ncccn2)cc1 (stereo not drawn),16µM*,.,i,2%
Cc1ccc(NC(=O)c2ccc(-n3nncc3-c3ccccc3)cc2)cc1,.,.,.,-3%
Cc1c2ccncc2cc2c1[nH]c1ccccc12,-1%,i,i,10µM*
Cc1cc(NC(=O)CCn2c(=O)c3cccn3c3cccnc32)ccc1Br,17%,i,i,.
CN1C(=O)c2cc(NC(=O)Nc3ccccc3)ccc2OC[C@H]2O[C@@H](CC(=O)NC3Cc4ccccc4C3)CC[C@@H]21,.,i,.,.
